# Screening data from PubChem BioAssay.
# Hits are enriched below; roughly 4.1% of the tested compounds scored in any of these assays.
# DAX1 inh-1 = DAX1 (NR0B1) inhibitors, primary screen, cell-based, HEK293, Gal4-DAX1, luciferase luminescence. Nuclear receptor subfamily 0 group B member 1 (Homo sapiens), P51843. HEK293 Gal4-DAX1 luciferase reporter. inhibition, % at 6.75 µM. hit rate 0.99% among 340,000. AID 504766, 2011;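 active = inhibition above the mean over all tested compounds plus 3 SD, cut at about 4.2% in these data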;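 also: 0% = DAX1-transfected cells with DMSO and 100% = empty-vector control cells with DMSO; inhibition shows as a rise in luminescence from relieved DAX1 repression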
# Target sequence (P51843 207-470 limits assumed): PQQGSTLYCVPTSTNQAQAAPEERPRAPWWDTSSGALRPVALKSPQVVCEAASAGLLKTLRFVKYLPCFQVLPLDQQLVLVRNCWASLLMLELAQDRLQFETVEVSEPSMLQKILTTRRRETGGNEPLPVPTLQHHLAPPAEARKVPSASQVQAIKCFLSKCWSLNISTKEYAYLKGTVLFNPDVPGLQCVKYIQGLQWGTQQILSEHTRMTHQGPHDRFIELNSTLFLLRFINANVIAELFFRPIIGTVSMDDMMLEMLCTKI
# DAX1 inh-2 = DAX1 (NR0B1) inhibitors on StAR promoter, primary screen, cell-based, luminescence, SF-1 (NR5A1), full-length DAX-1; hit rate 1.1% among 370,000; HEK293T StAR-luciferase reporter, SF-1/DAX-1 repression relief; AID 652010, 2013; inhibition, % at 6.8 µM;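 active = inhibition above the mean over all tested compounds plus 3 SD, cut at about 3.6% in these data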;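 also: 0% = DAX-1 cells with DMSO and 100% = cells lacking DAX-1 with DMSO; higher inhibition means more luminescence from relief of DAX-1 repression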
# hgDAF12 agonist = H. glycines DAF-12 receptor agonists, primary screen, cell-based, luminescence, HEK293, GAL4 fusion, UAS-luciferase; Nuclear hormone receptor DAF-12 (Heterodera glycines), GAL4 fusion; HEK293 GAL4-hgDAF12 UAS-luciferase reporter, agonist luminescence; normalized to butyrate control; activation, % at 6.8 µM; hit rate 1.8% among 370,000; AID 687014, 2013;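 active = activation above a cutoff set at the mean of all screened compounds plus 3 SD, cut at about 10% in these data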;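 also: 0% = DMSO wells and 100% = sodium butyrate wells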
# hcDAF-12 act = H. contortus DAF-12 nuclear receptor activators, primary screen, cell-based, luminescence, HEK293, lit1-tk-luc reporter. HEK293 hcDAF-12 lit1-tk-luc reporter; 0% DMSO, 100% Δ7-dafachronic acid. activation, % at 6.8 µM. hit rate 1.4% among 370,000. AID 652067, 2013;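 active = activation above the mean of all tested compounds plus 3 SD, cut at about 5.5% in these data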;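 also: 100% = response to 3 µM Δ7-dafachronic acid high control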
# PolyA inh = polyadenylation inhibitors in yeast reporter cells, primary screen, luminescence, S. cerevisiae; S. cerevisiae SKY197-pL101 polyadenylation reporter, beta-gal luminescence; efflux-impaired pdr1/pdr3 knockout yeast; score 100 = 6 SD above DMSO; hit rate 0.02% among 300,000; activity score, % at 12 µM;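 active = lowest replicate activity score at least 50, where 100 means six control SD above control mean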;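 also: yeast exposed to compound for 9 h at 30 °C; higher score means more reporter readthrough which indicates perturbed polyadenylation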
# ssDAF-12 act = S. stercoralis DAF-12 nuclear receptor activators, primary screen, cell-based, luminescence, HEK293, GRIP1 co-expression, lit1-tk-luc | AID 652126, 2013 | Nuclear hormone receptor DAF-12 (Strongyloides stercoralis) | hit rate 1% among 370,000 | activation, % at 6.8 µM | HEK293 ssDAF-12/GRIP1 lit1-tk-luc reporter; % of 3 µM dafachronic acid response;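 active = activation above the mean over all tested compounds plus 3 SD, cut at about 0.9% in these data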;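 also: 0% = DMSO-only wells and 100% = 3 µM delta7-dafachronic acid wells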
# DAX1 inh confirm = DAX1 (NR0B1) inhibitors relieving SF-1 repression, confirmation, cell-based, luminescence, HEK293T, full-length DAX-1, SF-1 activated StAR promoter; hit rate 87% among 2,400; HEK293T StAR-promoter luciferase reporter, SF-1/DAX-1 repression; shares compounds with DAX1 inh-2; inhibition, % at 6.8 µM;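 active = inhibition above the average of every tested compound plus 3 SD, cut at about 3.8% in these data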;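 also: 0% = DAX-1 cells with DMSO and 100% = no DAX-1 control cells with DMSO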
# SF1 mutant ctr = StAR reporter signal changes without DAX1, counter-screen for DAX1 inhibitor project, cell-based, luminescence, AF-2 mutant SF-1, transactivation; inhibition, % at 6.8 µM; AID 652136, 2013; hit rate 78% among 2,400; HEK293 StAR-luciferase, SF-1 AF2 mutant; shares compounds with DAX1 inh-2;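 active = inhibition above the mean of all tested compounds plus 3 SD, cut at about 3% in these data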;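 also: 0% = DAX-1 transfected cells with DMSO and 100% = cells without DAX-1 with DMSO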
# LXR ag = LXR agonists, Gal4 luciferase reporter, confirmation, counter-screen for hcDAF-12 agonist project, cell-based, luminescence, HEK293, H. contortus campaign | activation, % at 6.8 µM | 3,400 tested, under 10 active | AID 743027, 2013 | HEK293 Gal4-LXR tk-luc reporter, 24 h; normalized: DMSO 0%, positive control 100% | shares compounds with hcDAF-12 act;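 active = mean percent activation of the reporter above a cutoff set as the average over tested compounds plus their standard deviation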
# hcDAF12 ag = H. contortus DAF-12 receptor agonists, confirmation, cell-based, luminescence, HEK293, lit1-tk-luc, triplicate; shares compounds with hcDAF-12 act; HEK293 hcDAF-12 lit1-tk-luc reporter; % of Δ7-dafachronic acid response; activation, % at 6.8 µM; hit rate 61% among 3,400; AID 743032, 2013;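 active = mean activation across triplicate tests above the threshold derived from the earlier primary screen, cut at about 5.5% in these data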;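 also: 0% = DMSO only wells and 100% = 3 µM Δ7-dafachronic acid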
# hgDAF12 ag = H. glycines DAF-12 receptor agonists, confirmation, cell-based, luminescence, HEK293, GAL4-LBD fusion; activation, % at 6.8 µM; shares compounds with hgDAF12 agonist; HEK293 GAL4-hgDAF12 luciferase reporter, agonist mode; percent of butyrate response; hit rate 80% among 3,300;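 active = mean activation over triplicate wells above the hit cutoff derived from the earlier primary screen, cut at about 11% in these data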;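 also: 0% = DMSO low control and 100% = 2 mM sodium butyrate high control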
# LXRb DAF12 ctr = LXR agonists, Gal4 luciferase reporter, confirmation, counter-screen for hgDAF-12 agonist project, cell-based, luminescence, HEK293, H. glycines campaign; 24 h; 3,300 tested, under 10 active; shares compounds with hgDAF12 agonist; activation, % at 6.8 µM;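 active = mean activation of the triplicate above a set limit carried over from the primary screen, none filed active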
# * = called active by the depositor; nt = not tested or not shown; ! = a repeat was not active.
SMILES,DAX1 inh-1,DAX1 inh-2,hgDAF12 agonist,hcDAF-12 act,PolyA inh,ssDAF-12 act,DAX1 inh confirm,SF1 mutant ctr,LXR ag,hcDAF12 ag,hgDAF12 ag,LXRb DAF12 ctr
CCCN1CCCCC(NC(=O)c2ccc(Cl)cc2Cl)C1=O (centres undefined),nt,-0.7,-1.1,-0.6,nt,-0.2,nt,nt,nt,nt,nt,nt
Cc1cc([N+](=O)[O-])ccc1NC(=O)c1csc(C)c1C,2.7,5.5*,19.2*,2.8,-17.5,0.3,4.5*,2.9*,nt,nt,18.9*,0.5
COc1ccccc1NCCC(=O)OCC(=O)NC1CCCCCC1,0.4,0.2,-2.0,-0.5,17.4,-1.2,nt,nt,nt,nt,nt,nt
CCCn1nnc(NC(=O)c2cccc(Cl)c2)n1,0.1,0.0,3.6,1.6,-1.4,-0.1,nt,nt,nt,nt,nt,nt
COc1ccc(CN2C(=O)N(c3ccc(OC)cc3)C(=O)C2CC(=O)Nc2ccccc2)cc1 (centres undefined),-0.3,-0.7,-1.4,0.8,-13.2,-1.1,nt,nt,nt,nt,nt,nt
CC(C)C(=O)Nc1ccc(C=C2C=Cc3ccccc32)cc1,nt,5.5*,17.1*,3.1,nt,0.9*,8.8*,5.0*,nt,nt,20.0*,0.8
O=C(O)CCn1c(=O)sc2ccccc21,0.4,-0.6,0.8,-0.7,12.8,-1.4,nt,nt,nt,nt,nt,nt
CCCCCCN1C=CC(=C2C(=O)c3ccccc3C2=O)C=C1,-1.7,9.4*,14.1*,8.6*,-3.5,1.1*,0.0,-4.3,0.8,6.1*,5.6,0.8
Cc1cccc(NC(=O)Cc2ccc(-c3ccccc3)cc2)n1,0.5,0.6,1.9,-1.5,-1.5,0.3,nt,nt,nt,nt,nt,nt
Cc1ccc(OCc2nc(-c3cccs3)no2)c([N+](=O)[O-])c1,0.2,12.0*,14.1*,7.1*,-16.8,1.9*,14.9*,7.1*,1.4,7.6*,18.6*,1.2
Cc1nn(-c2ccccc2)c(C)c1/C=N/Nc1nc2ccccc2[nH]1,0.5,6.4*,21.6*,9.1*,3.7,1.8*,17.1*,8.5*,1.6,8.9*,16.9*,1.1
